Results as given in PubChem BioAssay AID1159580 (chemical genetic matrix, 2015).
Screen size: about 5,500 compounds; about 2,000 (36%) were called active. Another 18% or so got no clear call; they are omitted. Cut-off read from the data, not from the text of the source: active = normalized growth mostly below about 0.91 (no sharp cut-off); inconclusive = no clear call, values can overlap the other calls; inactive = mostly above about 0.92. The list shows a part of the results.

Assay: chemical genetic growth profiling, strain panel (AID 1159580);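 note: tested at 20 µM; growth read once vehicle control cultures reached saturation at 30 °C; 1 = growth at the plate median or of vehicle wells; lower values mean less growth of the strain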
Settings: growth OD

Measured: normalized growth

C#CCOc1c(Cl)cccc1Cl
inactive: S. cerevisiae deletion strains, locus YAL013W, strain DEP1, hits give low values 0.97 | S. cerevisiae deletion strains, locus YBR229C, strain ROT2, hits give low values 0.989 | S. cerevisiae deletion strains, locus YCL061C, strain MRC1, hits give low values 0.954 | S. cerevisiae deletion strains, locus YDL101C, strain DUN1, hits give low values 0.962 | S. cerevisiae deletion strains, locus YDL134C, strain PPH21, hits give low values 1.01 | S. cerevisiae deletion strains, locus YDR150W, strain NUM1, hits give low values 0.937 | S. cerevisiae deletion strains, locus YEL061C, strain CIN8, hits give low values 1.01 | S. cerevisiae deletion strains, locus YGR078C, strain PAC10, hits give low values 0.992 | S. cerevisiae deletion strains, locus YHR030C, strain SLT2, hits give low values 0.995 | S. cerevisiae deletion strains, locus YHR087W, strain rtc3, hits give low values 1.04 | S. cerevisiae deletion strains, locus YJR043C, strain POL32, hits give low values 0.972 | S. cerevisiae deletion strains, locus YJR075W, strain HOC1, hits give low values 1.03 | S. cerevisiae deletion strains, locus YKL190W, strain CNB1, hits give low values 1.01 | S. cerevisiae deletion strains, locus YLR039C, strain RIC1, hits give low values 0.872 | S. cerevisiae deletion strains, locus YLR058C, strain SHM2 (second series), hits give low values 1.01 | S. cerevisiae deletion strains, locus YLR085C, strain ARP6, hits give low values 0.966 | S. cerevisiae deletion strains, locus YLR262C, strain YPT6, hits give low values 0.838 | S. cerevisiae deletion strains, locus YML094W, strain GIM5, hits give low values 0.987 | S. cerevisiae deletion strains, locus YMR219W, strain ESC1, hits give low values 0.995 | S. cerevisiae deletion strains, locus YMR263W, strain SAP30, hits give low values 0.998 | S. cerevisiae deletion strains, locus YNL153C, strain GIM3, hits give low values 0.982 | S. cerevisiae deletion strains, locus YNL298W, strain CLA4 (second series), hits give low values 0.982 | S. cerevisiae deletion strains, locus YNL322C, strain KRE1, hits give low values 0.986 | S. cerevisiae deletion strains, locus YNR030W, strain Alg12, hits give low values 1.01 | S. cerevisiae deletion strains, locus YPL055C, strain LGE1, hits give low values 0.985 | S. cerevisiae deletion strains, locus YPL241C, strain CIN2, hits give low values 0.989 | S. cerevisiae deletion strains, locus YPR135W, strain CTF4, hits give low values 0.998 | S. cerevisiae strains, strain wild type, hits give low values 0.999
